Values joined by “and” are separate entries in the source; they are usually repeats but may differ in a detail not shown here. Identical values can stand only once. Records with an inconclusive call do not appear. Some structures have more than one record in an assay (separate samples or runs), and their calls can disagree. Active and inactive are the calls of the source. Unless noted, calls come from the whole dose curve; as a rule, active = well fitted curve in the direction sought with a large enough effect; inconclusive = small, poorly fitted or top-dose-only effect, or another doubt; inactive = no such curve, though single readings can be large; an effect the other way counts as inactive or inconclusive.

For experiment [1], the target named is Glutathione peroxidase 1 (Homo sapiens) (UniProt P07203). Briefly: Primary qHTS Assay for Inhibitors of Recombinant Selenoprotein Glutathione Peroxidase 1 (GPX1) (AID 1845191). For activity, negative = inhibition: % is set by controls: 0 for no effect and ±100 for the full control effect. Note: nearly all actives have a fitted effect of over 65% in size. Note: potency is the fitted concentration of half-maximal effect. Summed up:
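Recombinant GPX1 (10 nM final) was preincubated with compound for 30 min at room temperature, then reacted with 1 mM GSH, 0.5 mM CHP, 0.5 mM NADPH and 100 nM glutathione reductase; NADPH fluorescence (340/450 nm) was read at 0 and 15 min.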
A general note: Quantitative high-throughput screening tests each substance at several concentrations.

In experiment [2] the target is Phospholipid hydroperoxide glutathione peroxidase GPX4 (Homo sapiens) (UniProt P36969). Description: Primary qHTS Assay for Inhibitors of Recombinant Selenoprotein Glutathione Peroxidase 4 (GPX4) (AID 1845192). Note: nearly all actives have a fitted effect of over 65% in size. Note: potency is the fitted concentration of half-maximal effect. Summed up:
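GR-coupled readout: 100 nM GR, 1 mM GSH, 0.5 mM NADPH; NADPH fluorescence (ex 340/em 450 nm) read at t=0 and after 15 min RT. GPX4 200 nM, preincubated 30 min with compound; substrate 0.5 mM CHP.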

Experiment [3] concerns the target Luciferin 4-monooxygenase (Photinus pyralis) (UniProt P08659). Description: Primary firefly luciferase (FLuc) qHTS assay for identification of artifact compounds. (AID 1845220).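 Note: plate controls were DMSO vehicle for no effect and no enzyme for full effect; nearly all actives have a fitted effect of over 60% in size.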 In a few lines:
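Reaction readout was CCD-imaged luminescence, taken 5 min after adding 10 nM purified firefly enzyme to compound-treated wells holding 10 uM luciferin and ATP in pH 7.6 buffer.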

Experiment [4] is described as follows: Primary fluorescence-based thiol-reactive (MSTI) qHTS assay for identification of artifact compounds. (AID 1845221).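 Note: thiol-reactive compounds lower the probe fluorescence signal; nearly all actives have a fitted effect of over 65% in size.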 In a few lines:
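A multi-concentration qHTS design tested compounds against 4 uM MSTI, pH 7.4 phosphate-buffered saline. Plates were protected from light for 1 h at room temperature before imaging fluorescence.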

For experiment [5], the system named is Nanoluciferase (engineered Oplophorus gracilirostris luciferase). Briefly: Primary Nanoluciferase (NLuc) qHTS assay for identification of artifact compounds. (AID 1845222).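 Note: NLuc secreted into diluted conditioned medium of S16 cells; 0% = DMSO and -100% = no enzyme.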 In a few lines:
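Concentration-response data were obtained by luminescence after 5 min with Nano-Glo substrate at 1:100. The enzyme was diluted S16 NLuc-expressing cell medium, preincubated with compound for 15 min at RT. Curves were fitted with a 4-parameter Hill model.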

A short description of experiment [6]: Primary redox qHTS assay for identification of artifact compounds. (AID 1845223).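 Note: 0% = DMSO and 100% = reference compound.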 Summed up: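 Amplex Red (25 uM) and HRP (250 mU/mL) in HBSS, with compounds for 15 min, then 250 uM DTT for 30 min, room temperature, dark. Fluorescence 525/598 nm read; normalized to DMSO and 10 uM DA3003; Hill fit.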
Experiment [7] is described as follows: qHTS profiling for inhibitors of Plasmodium falciparum proliferation (AID 504749).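 For activity, negative = inhibition: 0% = DMSO vehicle and full inhibition = artemisinin control.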 For all read-outs here: nearly all actives have a fitted effect of over 60% in size. Note: potency is the fitted concentration of half-maximal effect. The note with it: P. falciparum in erythrocytes, SYBR Green DNA, 72 h; for activity, negative = inhibition: at 28.7 µM (top of the series). Summed up: (§1)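 P. falciparum-infected erythrocytes (0.3% parasitemia, 2.5% hematocrit final) were exposed to compounds for 72 h at 37 C in 5% CO2, then lysed with SYBR Green buffer overnight at room temperature; parasite DNA fluorescence was normalized to artemisinin and DMSO controls.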

The subject of experiment [8] is 3D7. The description is as above. As to conditions: P. falciparum in erythrocytes, SYBR Green DNA, 72 h; series mostly up to 28.7 µM. In a few lines: as §1
Experiment [9] concerns 7G8. The description is as above. The note with it: P. falciparum in erythrocytes, SYBR Green DNA, 72 h; series mostly up to 28.7 µM. In a few lines: as §1
The nature of experiment [10]: qHTS drug screen for cell cycle checkpoint inhibitors in PARPi-resistant BRCA-mutant ovarian cancer cell lines. (AID 1963452; calls by dose curve). As to conditions: PEO1/OlaR viability, CellTiter-Glo luminescence, 96 h, stronger effect = lower value. In a few lines: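 PEO1, PEO4 and PEO1/OlaR ovarian cancer cells, 600 per well, exposed 96 h at 37C to a dilution series. Viability read by CellTiter-Glo luminescence, normalized to DMSO and empty wells; activity summarized as Z-AUC.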

Where [11] appears, read: measured here: PEO1 parental Z-AUC.

Phospholipid hydroperoxide glutathione peroxidase GPX4 (Homo sapiens), sequence (P36969 whole entry, looked up): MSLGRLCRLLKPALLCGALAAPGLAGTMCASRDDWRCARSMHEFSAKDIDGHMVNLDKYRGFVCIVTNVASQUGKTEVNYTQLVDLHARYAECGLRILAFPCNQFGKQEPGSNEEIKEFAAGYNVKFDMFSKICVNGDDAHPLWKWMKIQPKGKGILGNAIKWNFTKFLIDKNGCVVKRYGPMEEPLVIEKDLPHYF
Glutathione peroxidase 1 (Homo sapiens), sequence (P07203 whole entry, looked up): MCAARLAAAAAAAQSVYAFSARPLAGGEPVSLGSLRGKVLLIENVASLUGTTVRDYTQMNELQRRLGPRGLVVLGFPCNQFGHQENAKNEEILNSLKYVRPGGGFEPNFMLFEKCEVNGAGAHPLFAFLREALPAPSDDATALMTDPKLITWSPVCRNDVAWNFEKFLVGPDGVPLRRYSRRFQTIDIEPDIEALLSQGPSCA

Take `CC(C(=O)O)c1ccc(C(=O)c2cccs2)cc1` (stereo unspecified): the Potency entry in experiment [1] and in experiment [2] was “inactive” each time.

Regarding `CCNC(=O)[C@H]1O[C@@H](n2cnc3c(N)nc(NCCc4ccc(CCC(=O)O)cc4)nc32)[C@H](O)[C@@H]1O`, the Potency result in experiment [1], in [2], in experiment [3] and in experiment [5] was “inactive” each time. For the same compound, the result in experiment [4] and in experiment [6] was inactive.

In the case of `[O-][n+]1ccccc1SSc1cccc[n+]1[O-]`, the Potency result in [1] and in [2] was “inactive” throughout. Besides, the Potency in experiment [7] (parasite line A), in [7] (parasite line B), in [8] and in experiment [9] was 891 nM (active) each time.

With `Cc1cn([C@H]2CC(N=[N+]=[N-])[C@@H](CO)O2)c(=O)[nH]c1=O` (stereo partly specified), the Potency entry in experiment [1] and in [2] was “inactive” in each case.

For `CO[C@@]1(NC(=O)Cc2cccs2)C(=O)N2C(C(=O)O)=C(COC(N)=O)CS[C@@H]21`, in [1], the Potency is 6400 nM (active). The Potency result in experiment [2] was “inactive”.

In the case of `C#C[C@]1(O)CC[C@H]2[C@@H]3CCc4cc(O)ccc4[C@H]3CC[C@@]21C`, the Potency entry in [1], in [2], in experiment [8] and in experiment [9] was “inactive” each time. The Z-AUC in experiment [10] was -0.519 (inactive); in experiment [10] (setting [11]) it was 0.139; in experiment [10] (measured here: PEO4 Z-AUC), 0.344. Further, the activity, negative = inhibition in experiment [7] (parasite line A) was 17.5% (inactive); in experiment [7] (parasite line B), 5.92% (inactive).

As to `C=CCc1cccc(/C=N/NC(=O)CN2CCN(Cc3ccccc3)CC2)c1O`, the Potency entry in experiment [1] and in [2] was “inactive” throughout. Besides, the Z-AUC was 0.78 (inactive) in experiment [10], 0.857 in experiment [10] (setting [11]) and 0.395 in experiment [10] (measured here: PEO4 Z-AUC).

Take `COc1cc2c3cc1Oc1cc(ccc1O)C[C@@H]1c4c(cc(OC)c(O)c4Oc4ccc(cc4)C[C@@H]3N(C)CC2)CC[N+]1(C)C`: the Potency result in experiment [1], in experiment [2], in experiment [8] and in experiment [9] was “inactive” throughout. The activity, negative = inhibition is 5.03% (inactive) in [7] (parasite line A) and 8.98% (inactive) in [7] (parasite line B).

Take `CC1(C)[C@@H](O)CC[C@]2(C)[C@H]3C(=O)C=C4[C@@H]5C[C@@](C)(C(=O)O)CC[C@]5(C)CC[C@@]4(C)[C@]3(C)CC[C@@H]12`: the Potency result in [1], in experiment [3], in experiment [5], in experiment [8] and in [9] was “inactive” in each case. Besides, the Potency result in experiment [2] is “inactive and 8.91 µM (active)”. Besides, the compound was called inactive in [4] and in experiment [6]. Further, the Z-AUC was 0.796 (inactive) in [10], 1.38 in experiment [10] (setting [11]) and 0.997 in [10] (measured here: PEO4 Z-AUC). The activity, negative = inhibition in experiment [7] (parasite line A) was -3.83% (inactive); in experiment [7] (parasite line B) it was -0.325% (inactive).
